# Source: PubChem BioAssay (National Center for Advancing Translational Sciences (NCATS))
# This is one part of a sample in which hits are shown more often than they occur.
# a7 integrin act: qHTS for Activators of Integrin-Mediated Alleviation for Muscular Dystrophy. AID 624291, 2012. Potency, µM (doses to about 38.3 µM), without a hit: at the top dose activation, actives largely listed as activators. alpha7betagal myoblasts, beta-gal FDG fluorescence, 48 h. actives 0.064% (n = 350,000);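 note: potency is the fitted concentration of half-maximal effect; 100% = response of the positive control SU9516; nearly all actives have a fitted effect of over 60% in size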
#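 Alpha7betagal+/- myoblasts (passage 13) were plated 16-24 hr, then exposed to compounds (1:260 dilution of DMSO stock) for 48 hours at 37C. After MPER lysis, β-galactosidase reporter activity was read as FDG fluorescence (ex 480/em 540) after 30 minutes.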
# Giardia kill: Small Molecules that selectively kill Giardia lamblia: qHTS; Giardia lamblia trophozoite viability; activity change, % at 7.66 µM, hits read low; actives 0.15% (n = 340,000); in the data active = activity change below about -80%; inconclusive = between about -30% and that limit;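 note: parasites exposed to compound for two days anaerobically before the ATP read; % is set by controls: 0 for no effect and ±100 for the full control effect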
#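 Killing of trophozoites was scored by loss of ATP luminescence after a 48 hrs anaerobic exposure to compounds at 37 deg C, using 100 cells per well.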
# ERG Ets-DNA blk: qHTS for Small Molecule Inhibitors of the ERG Ets/DNA interaction; Transcriptional regulator ERG (Homo sapiens), P11308; fluorescence polarization, His-ERG Ets domain / labelled DNA; Potency, µM (top dose mostly 76.9 µM), for inactives: at the top dose FP activity, negative = inhibition, usual class: inhibitors; actives 0.028% (n = 370,000); AID 624246, 2012; active = well fitted inhibition curve with a large enough effect in the polarisation, with a control signal flat; inconclusive = small, poorly fitted or top-dose-only effect, or effect the other way, or a change in a side signal; inactive = no such curve, though single readings can be large or run the other way; the % refers to the polarisation;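 note: polarization taken with two DNA probes labelled with fluorescein and Texas red; potency is the fitted concentration of half-maximal effect; % of control where 0% means no effect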
# Target sequence (P11308 whole entry, looked up, the tested form may be a part): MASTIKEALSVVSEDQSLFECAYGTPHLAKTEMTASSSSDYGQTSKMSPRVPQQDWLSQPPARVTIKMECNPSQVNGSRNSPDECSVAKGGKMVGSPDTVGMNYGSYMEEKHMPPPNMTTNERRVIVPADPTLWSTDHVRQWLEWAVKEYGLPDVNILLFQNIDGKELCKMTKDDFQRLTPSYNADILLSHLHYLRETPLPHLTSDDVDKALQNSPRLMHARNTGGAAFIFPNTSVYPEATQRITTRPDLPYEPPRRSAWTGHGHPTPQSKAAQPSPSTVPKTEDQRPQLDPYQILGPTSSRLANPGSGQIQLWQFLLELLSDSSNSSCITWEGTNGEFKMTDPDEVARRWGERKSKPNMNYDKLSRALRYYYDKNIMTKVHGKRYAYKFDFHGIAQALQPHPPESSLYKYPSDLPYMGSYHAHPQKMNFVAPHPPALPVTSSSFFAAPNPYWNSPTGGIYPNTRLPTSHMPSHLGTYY
#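 His-tagged ERG Ets domain (1 uM in the protein solution; 300mM KCl, 50mM Tris-HCl, 1mM EDTA, 1mM DTT, pH 7.5) received compound, then a probe mix of 5 nM fluorescein-DNA and 100nM Texas-615-DNA. Fluorescence polarization was read for both dyes.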
# RORg inh: qHTS for inhibitors of ROR gamma transcriptional activity; Nuclear receptor ROR-gamma (Mus musculus), P51450; Potency, µM (titrated, usually from 53.6 µM), for the others: at the highest dose activity change, negative = inhibition, hits mostly inhibitors; Drosophila S2 Gal4-RORgamma UAS-luciferase reporter, 20 h; AID 2551, 2010; actives 5.4% (n = 310,000); note: potency is the fitted concentration of half-maximal effect; % is set by controls: 0 for no effect and ±100 for the full control effect; nearly all actives have a fitted effect of over 60% in size
#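 Stably transfected Drosophila Schneider cells are the test system, with ROR gamma fused to Gal4 and luciferase under UAS control; luminescence is read after 20 hr of 700 uM copper sulfate induction at ambient temperature.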
# Gal4-VP16 FLuc: VP16 counterscreen qHTS for inhibitors of ROR gamma transcriptional activity. AID 2546, 2010. actives 3.5% (n = 310,000). Potency, µM (titrated, usually from 53.6 µM), without a hit: at the top dose activity, negative = inhibition, actives largely listed as inhibitors. Drosophila S2 Gal4-VP16 UAS-luciferase, luminescence, 20 h;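 note: Gal4-VP16 expression switched on by copper sulfate through the metallothionein promoter; potency is the fitted concentration of half-maximal effect; % is set by controls: 0 for no effect and ±100 for the full control effect; nearly all actives have a fitted effect of over 50% in size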
# * = called active by the depositor; ? = inconclusive; / = no result given; [ ] = dose if it differs, or a comment. Unless noted, calls come from the whole dose curve; as a rule, active = well fitted curve in the direction sought with a large enough effect; inconclusive = small, poorly fitted or top-dose-only effect, or another doubt; inactive = no such curve, though single readings can be large; an effect the other way counts as inactive or inconclusive.
SMILES,a7 integrin act,Giardia kill,ERG Ets-DNA blk,RORg inh,Gal4-VP16 FLuc
Cc1ccc(-n2nc(CO)c(C(=O)NCc3cccs3)n2)cc1,/,/,5%,/,/
O=[N+]([O-])c1c(Nc2ccccn2)cc(Cl)c2nonc12,-81%,29,30%,13µM*,8.9µM*
CCOC(=O)C(Sc1nnc(-c2ccncc2)o1)C(C)=O (stereo not drawn),-2%[7.66 µM],-3,4%,5µM*,4.5µM*
CCOC(=O)C(=N/O)/C(C)=N/NC(=O)C(=O)Nc1cc(Cl)ccc1Cl,-23%,7,0%,11µM*,22µM*
CCCCNc1nnc(SCC(=O)c2c(N)n(CCC)c(=O)[nH]c2=O)s1,4µM*,-2,-4%,/,/
CC1CC(CCC(=O)NC(=S)Nc2ccc(Cl)cn2)C(=O)O1 (stereo not drawn),-10%,0,-18%,11µM*,-27%
O=C(Nc1ccc(Br)cn1)C1CCCN1S(=O)(=O)c1ccccc1 (stereo not drawn),15%,-17,8%,-1%,3%
Cc1ccc2nc(-c3ccc(NC(=O)COC(=O)c4ccc(Br)o4)cc3)sc2c1,-7%,?,3%,0.28µM*,4µM*
Cc1ccc(NC(=O)Cn2cc(S(=O)(=O)N3CCCC3)c(S(=O)(=O)N3CCCC3)c2)c(C)c1,/,/,-6%,/,/
CCNC(=S)NNC(=O)C(c1ccccc1)c1ccccc1,9%,15,/,3.2µM*,11µM*
O=C(Nc1ccc(F)cc1)c1cccnc1Oc1ccccc1,-3%,-2,-7%,23%,2%
CC(C)(C)/C(O)=C(/C#N)c1nc2ccccc2[nH]1,7%[7.66 µM],-9,-4%,11µM*,?
Cc1ccccc1C(=O)Nc1ccc2oc(-c3ccc(Cl)c(Cl)c3)nc2c1,/,/,-7%,/,/
COc1ccc(-c2nc(NCCCN(C)C)c3ccccc3n2)cc1,-52%,-99*,-10%,13%,2%
Cc1ccc2c(c1)Oc1ccc([N+](=O)[O-])cc1C(=O)N2,-9%,17,4%,-5%,5%
O=C(/C=C/c1cn(-c2ccccc2)nc1-c1cccnc1)N1CCCC1,-23%,-6,-7%,5%,-3%
CCCS(=O)(=O)c1nc(S(=O)(=O)c2ccc(C)cc2)c(N2CCN(CC)CC2)s1,0%,0,4%,1%,-7%
COc1ccc(N2CCN(C(=O)CC(C)S(=O)(=O)c3ccc4c(c3)NC(=O)CO4)CC2)cc1 (stereo not drawn),-44%,-5,5%,?,-27%
S=C(NCc1ccccc1)Nc1ccc(Cl)cc1,9%,10,-3%,4.5µM*,?
Cc1cc(C)c(NC(=O)CSc2nnc(Cc3cccn3C)n2-c2ccc(F)cc2)c(C)c1,-5%,2,-2%,28%,-6%
Cc1ccc(C(=S)NCS(=O)(=O)c2ccc(C)cc2)cc1,-20%[7.66 µM],-1,-6%,2.8µM*,8.9µM*
COc1ccc(C2/C=C\CN(S(=O)(=O)c3ccc(C)cc3)[C@H](Cc3ccccc3)C(=O)N2Cc2ccc(F)cc2)cc1 (stereo partly drawn),-16%,13,1%,-44%,3%
COc1ccc(C(=O)COC(=O)Cn2cnc3ccccc3c2=O)c(OC)c1,-12%,-4,-1%,/,/
CC1CCN(Cc2c(C(=O)N/N=C/c3ccccc3O)nnn2-c2nonc2N)CC1,-21%,7,7%,10µM*,7.9µM*
C=C(C)CNC(=S)N/N=C/c1ccco1,-17%,-12,-3%,0.56µM*,3.2µM*
SMILES,a7 integrin act,Giardia kill,ERG Ets-DNA blk,RORg inh,Gal4-VP16 FLuc
CCc1ccc(NC(=S)N2CCN(c3cccc(OC)c3)CC2)cc1,23%,-1,3%,13µM*,?
O=C(CCNC(=O)c1ccccc1Cl)NCC(c1ccc(F)cc1)N1CCOCC1 (stereo not drawn),19%,-19,16%,/,/
COc1ccccc1N1CN(Cc2ccccc2)CNC1=S,-17%,9,4%,2µM*,?
COc1ccc(-c2nn(-c3ccccc3)cc2/C=N/Nc2ccccn2)cc1,/,/,/,1.6µM*,4µM*
Cc1nn2c(=O)cc(CSc3nc4ccccc4[nH]3)nc2s1,0%,8,6%,4µM*,-11%
O=C(NC(=S)Nc1ccccc1Br)C1CCCCC1,-3%,-9,-11%,/,/
NC(=O)C1CCCN1S(=O)(=O)c1ccc2ccccc2c1 (stereo not drawn),27%,4,3%,-6%,-1%
O=C(NCCC1=CCCCC1)c1ccc2c(c1)N(Cc1ccc(Cl)cc1)C(=O)c1ccccc1S2(=O)=O,/,/,0%,/,/
O=C(CCC(=O)Nc1cc(C(F)(F)F)ccc1Cl)N/N=C\c1cc([N+](=O)[O-])ccc1O,-38%,-6,17%,2.5µM*,8.9µM*
CC(CCc1ccccc1)NC(=O)COC(=O)c1ccc(S(C)(=O)=O)c([N+](=O)[O-])c1 (stereo not drawn),-63%,1,5%,10µM*,?
Cc1cc(NC(=O)c2c(F)cccc2Cl)n(-c2nc3ccccc3[nH]2)n1,0%,-8,6%,4.5µM*,7.1µM*
Cc1nc2ccccn2c1C(=O)N/N=C/c1cc(C)n(-c2ccc(Br)cc2)c1C,-17%[7.66 µM],-11,6%,11µM*,?
CCOC(=O)c1sc(N/N=C/c2ccccc2)nc1C,19%,-17,11%,?,?
Cc1ccc(-n2c(CNc3cccc(Cl)c3)n[nH]c2=S)cc1,14%,8,2%,?,-15%
FC(F)(F)c1cnc(-c2cnc(-c3ccccn3)nc2)c(Cl)c1,18%,-18,-16%,5.6µM*,-11%
COc1cc(OC)cc(-c2n[nH]c(=S)n2-c2ccc3c(c2)OCO3)c1,5%,0,-5%,5.6µM*,?
O=C(O)c1ccc(NC(=O)c2cccc(S(=O)(=O)Nc3ccc(C(=O)O)cc3)c2)cc1,7%,-10,0%,-8%,-21%
N=c1c2c(-c3ccccc3)c(-c3ccccc3)n(Cc3ccco3)c2ncn1Cc1ccco1,-69%,14,7%,?,28µM*
CCC(C)c1ccccc1NC(=S)NC(=O)c1ccco1 (stereo not drawn),5%,20,6%,3.5µM*,3.2µM*
COc1ccc(/C=C/C(=O)OCCC(C)C)cc1,/,/,/,38%,9%
COc1ccc(Nc2ncnc3ccc(Br)cc23)cc1OC,4µM*,-3,-1%,21%,0%
O=C(Nc1nnc(CCc2ccccc2)s1)C1CCN(C(=O)c2ccco2)CC1,/,-15,/,/,/
CC1(C)S[C@@H]2[C@H](NC(=O)[C@@H](N)c3ccccc3)C(=O)N2[C@H]1C(=O)O[C@H]1OC(=O)c2ccccc21,/,/,/,8%[2.98 µM],-1%[17 µM]
NS(=O)(=O)c1ccc(Sc2nc3ccccc3s2)c([N+](=O)[O-])c1,-78%,20,0%,-33%,10µM*
